PMC11006913
Residue numbers refer to the chain shown, from its start.

How the values were obtained:
Test in all cases: PBM; 200 nM protein, PBS
Details in all cases: dsDNA, one strand shown
ALX3 [1] = target: ALX3 (Homo sapiens, UniProt O95076 139-225, N203Q)
SHOX = SHOX (Homo sapiens, UniProt O15266 103-189, R173C)
PAX4 [2] = target: T1, PAX4 (Homo sapiens, UniProt O43316 9-242, F177V)
T1 sequence: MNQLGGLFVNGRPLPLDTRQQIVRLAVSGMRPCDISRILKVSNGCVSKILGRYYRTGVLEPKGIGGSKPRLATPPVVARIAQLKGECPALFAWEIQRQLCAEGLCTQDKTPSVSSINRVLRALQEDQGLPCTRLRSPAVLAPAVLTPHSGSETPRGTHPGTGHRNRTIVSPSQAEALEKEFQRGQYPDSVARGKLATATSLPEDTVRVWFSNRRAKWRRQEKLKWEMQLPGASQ

ALX3 [3] = target: ALX3 (Homo sapiens, UniProt O95076 139-225)
Chain of ALX3 (Homo sapiens, UniProt O95076 139-225) (O95076 139-225): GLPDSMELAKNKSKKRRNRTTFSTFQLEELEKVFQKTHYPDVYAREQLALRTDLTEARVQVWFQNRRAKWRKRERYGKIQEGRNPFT

PAX4 [4] = target: T2, PAX4 (Homo sapiens, UniProt O43316 9-242, F177Y)
T2 sequence: T1 sequence with V169Y

ALX3 [5] = target: ALX3 (Homo sapiens, UniProt O95076 139-225, N203S)
Chain of ALX3 (Homo sapiens, UniProt O95076 139-225, N203S) (O95076 139-225 N203S): as the sequence (O95076 139-225) above, with N65S counted along it

VAX1 [6] = target: VAX1 (Homo sapiens, UniProt Q5SQQ9 86-172)
Chain of VAX1 (Homo sapiens, UniProt Q5SQQ9 86-172) (Q5SQQ9 86-172): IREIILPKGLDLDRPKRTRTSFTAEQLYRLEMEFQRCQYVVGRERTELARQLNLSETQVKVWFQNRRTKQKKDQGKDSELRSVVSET

VAX1 [7] = target: VAX1 (Homo sapiens, UniProt Q5SQQ9 86-172, T142I)
Chain of VAX1 (Homo sapiens, UniProt Q5SQQ9 86-172, T142I) (Q5SQQ9 86-172 T142I): as the sequence (Q5SQQ9 86-172) above, with T57I counted along it

VAX1 [8] = target: VAX1 (Homo sapiens, UniProt Q5SQQ9 86-172, K157R)
Chain of VAX1 (Homo sapiens, UniProt Q5SQQ9 86-172, K157R) (Q5SQQ9 86-172 K157R): as the sequence (Q5SQQ9 86-172) above, with K72R counted along it

HOXA2 [9] = target: HOXA2 (Homo sapiens, UniProt O43364 129-215, R185T)
Chain of HOXA2 (Homo sapiens, UniProt O43364 129-215, R185T) (O43364 129-215 R185T): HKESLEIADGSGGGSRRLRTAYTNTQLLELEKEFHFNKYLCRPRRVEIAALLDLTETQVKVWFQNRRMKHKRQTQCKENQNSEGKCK

HOXA2 [10] = target: HOXA2 (Homo sapiens, UniProt O43364 129-215, R185K)
Chain of HOXA2 (Homo sapiens, UniProt O43364 129-215, R185K) (O43364 129-215 R185K): as the sequence (O43364 129-215 R185T) above, with T57K counted along it

HOXA2 [11] = target: HOXA2 (Homo sapiens, UniProt O43364 129-215, Y150S)
Chain of HOXA2 (Homo sapiens, UniProt O43364 129-215, Y150S) (O43364 129-215 Y150S): as the sequence (O43364 129-215 R185T) above, with Y22S, T57R counted along it

HOXA2 [12] = target: HOXA2 (Homo sapiens, UniProt O43364 129-215)
Chain of HOXA2 (Homo sapiens, UniProt O43364 129-215) (O43364 129-215): as the sequence (O43364 129-215 R185T) above, with T57R counted along it

HOXA7 [13] = target: HOXA7 (Homo sapiens, UniProt P31268 116-202)
Chain of HOXA7 (Homo sapiens, UniProt P31268 116-202) (P31268 116-202): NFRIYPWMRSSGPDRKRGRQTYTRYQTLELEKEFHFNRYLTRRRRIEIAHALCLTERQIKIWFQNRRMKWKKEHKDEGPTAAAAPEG

HOXA7 [14] = target: HOXA7 (Homo sapiens, UniProt P31268 116-202, W177C)
Chain of HOXA7 (Homo sapiens, UniProt P31268 116-202, W177C) (P31268 116-202 W177C): as the sequence (P31268 116-202) above, with W62C counted along it

HOXB6 = HOXB6 (Homo sapiens, UniProt P17509 132-218, K202E)
Chain of HOXB6 (P17509 132-218 K202E): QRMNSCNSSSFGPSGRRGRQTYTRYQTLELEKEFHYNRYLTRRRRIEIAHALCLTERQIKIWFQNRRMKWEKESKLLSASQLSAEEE

Chain of ALX3 (Homo sapiens, UniProt O95076 139-225, N203Q) (O95076 139-225 N203Q): as the sequence (O95076 139-225) above, with N65Q counted along it
Chain of SHOX (O15266 103-189 R173C): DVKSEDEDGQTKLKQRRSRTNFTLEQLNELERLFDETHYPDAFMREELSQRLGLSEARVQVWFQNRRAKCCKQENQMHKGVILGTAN

For AATTAACC, the binding signal (ALX3 [1]) was 8.33 upbm affinity estimate (log intensity, higher = more binding, comparable within an allelic series), the binding signal (SHOX) was 9.27 upbm affinity estimate (log intensity, higher = more binding, comparable within an allelic series) and the binding signal (PAX4 [2]) was 10.4 upbm affinity estimate (log intensity, higher = more binding, comparable within an allelic series). For the same sequence, the binding signal (ALX3 [3]) was 12.3 upbm affinity estimate (log intensity, higher = more binding, comparable within an allelic series), the binding signal (PAX4 [4]) was 10.8 upbm affinity estimate (log intensity, higher = more binding, comparable within an allelic series) and the binding signal (ALX3 [5]) was 8.5 upbm affinity estimate (log intensity, higher = more binding, comparable within an allelic series).
CTCTCCAG was tested, and the binding signal (VAX1 [6]) was 7 upbm affinity estimate (log intensity, higher = more binding, comparable within an allelic series), the binding signal (VAX1 [7]) was 7.16 upbm affinity estimate (log intensity, higher = more binding, comparable within an allelic series) and the binding signal (VAX1 [8]) was 7.01 upbm affinity estimate (log intensity, higher = more binding, comparable within an allelic series).
For GAACCCCC, the binding signal (HOXA2 [9]) was 7.12 upbm affinity estimate (log intensity, higher = more binding, comparable within an allelic series), the binding signal (HOXA2 [10]) was 10 upbm affinity estimate (log intensity, higher = more binding, comparable within an allelic series) and the binding signal (HOXA2 [11]) was 10.3 upbm affinity estimate (log intensity, higher = more binding, comparable within an allelic series). For the same sequence, the binding signal (HOXA2 [12]) was 7.05 upbm affinity estimate (log intensity, higher = more binding, comparable within an allelic series).
For AATTATCT, the binding signal (ALX3 [1]) was 8.49 upbm affinity estimate (log intensity, higher = more binding, comparable within an allelic series), the binding signal (PAX4 [2]) was 10.5 upbm affinity estimate (log intensity, higher = more binding, comparable within an allelic series) and the binding signal (ALX3 [3]) was 12.4 upbm affinity estimate (log intensity, higher = more binding, comparable within an allelic series). The binding signal (PAX4 [4]) was 11 upbm affinity estimate (log intensity, higher = more binding, comparable within an allelic series) and the binding signal (ALX3 [5]) was 8.6 upbm affinity estimate (log intensity, higher = more binding, comparable within an allelic series).
With AGCTGCCT the binding signal (HOXA7 [13]) was 8.26 upbm affinity estimate (log intensity, higher = more binding, comparable within an allelic series) and the binding signal (HOXA7 [14]) was 8.25 upbm affinity estimate (log intensity, higher = more binding, comparable within an allelic series).
With TAATTGTA the binding signal (HOXB6) was 10 upbm affinity estimate (log intensity, higher = more binding, comparable within an allelic series), the binding signal (ALX3 [1]) was 8.59 upbm affinity estimate (log intensity, higher = more binding, comparable within an allelic series) and the binding signal (PAX4 [2]) was 10.5 upbm affinity estimate (log intensity, higher = more binding, comparable within an allelic series). For the same sequence, the binding signal (ALX3 [5]) was 8.7 upbm affinity estimate (log intensity, higher = more binding, comparable within an allelic series).
In the case of GCCGGCGA, the binding signal (PAX4 [2]) is reported as 9.13 upbm affinity estimate (log intensity, higher = more binding, comparable within an allelic series), the binding signal (PAX4 [4]) is reported as 9.03 upbm affinity estimate (log intensity, higher = more binding, comparable within an allelic series) and the binding signal (VAX1 [6]) is reported as 6.87 upbm affinity estimate (log intensity, higher = more binding, comparable within an allelic series). The binding signal (VAX1 [7]) was 7.22 upbm affinity estimate (log intensity, higher = more binding, comparable within an allelic series) and the binding signal (VAX1 [8]) was 7.26 upbm affinity estimate (log intensity, higher = more binding, comparable within an allelic series).
For AATTATCG, the binding signal (ALX3 [1]) was 8.39 upbm affinity estimate (log intensity, higher = more binding, comparable within an allelic series), the binding signal (SHOX) was 9.18 upbm affinity estimate (log intensity, higher = more binding, comparable within an allelic series) and the binding signal (ALX3 [3]) was 12.3 upbm affinity estimate (log intensity, higher = more binding, comparable within an allelic series). For the same sequence, the binding signal (ALX3 [5]) was 8.5 upbm affinity estimate (log intensity, higher = more binding, comparable within an allelic series).
In the case of AGTCGCGC, the binding signal (VAX1 [6]) is reported as 7.29 upbm affinity estimate (log intensity, higher = more binding, comparable within an allelic series), the binding signal (VAX1 [7]) is reported as 7.12 upbm affinity estimate (log intensity, higher = more binding, comparable within an allelic series) and the binding signal (VAX1 [8]) is reported as 7.18 upbm affinity estimate (log intensity, higher = more binding, comparable within an allelic series).
CAGTGCCG was tested, and the binding signal (VAX1 [6]) was 7.15 upbm affinity estimate (log intensity, higher = more binding, comparable within an allelic series), the binding signal (VAX1 [7]) was 7.27 upbm affinity estimate (log intensity, higher = more binding, comparable within an allelic series) and the binding signal (VAX1 [8]) was 7.09 upbm affinity estimate (log intensity, higher = more binding, comparable within an allelic series).
In the case of CACGGCGC, the binding signal (VAX1 [6]) is reported as 7.16 upbm affinity estimate (log intensity, higher = more binding, comparable within an allelic series), the binding signal (VAX1 [7]) is reported as 7.21 upbm affinity estimate (log intensity, higher = more binding, comparable within an allelic series) and the binding signal (VAX1 [8]) is reported as 7.23 upbm affinity estimate (log intensity, higher = more binding, comparable within an allelic series).
With CGCCCAAG the binding signal (ALX3 [1]) was 7.75 upbm affinity estimate (log intensity, higher = more binding, comparable within an allelic series), the binding signal (ALX3 [3]) was 7.67 upbm affinity estimate (log intensity, higher = more binding, comparable within an allelic series) and the binding signal (ALX3 [5]) was 7.78 upbm affinity estimate (log intensity, higher = more binding, comparable within an allelic series).
In the case of ACAGCGCG, the binding signal (VAX1 [6]) is reported as 7.27 upbm affinity estimate (log intensity, higher = more binding, comparable within an allelic series), the binding signal (VAX1 [7]) is reported as 7.28 upbm affinity estimate (log intensity, higher = more binding, comparable within an allelic series) and the binding signal (VAX1 [8]) is reported as 7.22 upbm affinity estimate (log intensity, higher = more binding, comparable within an allelic series).
In the case of CACCCCCC, the binding signal (ALX3 [1]) is reported as 7.67 upbm affinity estimate (log intensity, higher = more binding, comparable within an allelic series), the binding signal (ALX3 [3]) is reported as 7.7 upbm affinity estimate (log intensity, higher = more binding, comparable within an allelic series) and the binding signal (ALX3 [5]) is reported as 7.71 upbm affinity estimate (log intensity, higher = more binding, comparable within an allelic series).
For GCGTGGCC, the binding signal (VAX1 [6]) was 7.21 upbm affinity estimate (log intensity, higher = more binding, comparable within an allelic series), the binding signal (VAX1 [7]) was 7.36 upbm affinity estimate (log intensity, higher = more binding, comparable within an allelic series) and the binding signal (VAX1 [8]) was 6.97 upbm affinity estimate (log intensity, higher = more binding, comparable within an allelic series).
In the case of CTAGGGCC, the binding signal (ALX3 [1]) is reported as 7.79 upbm affinity estimate (log intensity, higher = more binding, comparable within an allelic series), the binding signal (ALX3 [3]) is reported as 7.79 upbm affinity estimate (log intensity, higher = more binding, comparable within an allelic series) and the binding signal (ALX3 [5]) is reported as 7.79 upbm affinity estimate (log intensity, higher = more binding, comparable within an allelic series).
